This passage reports outcome and AC50 results from PubChem BioAssay (EPA / NIEHS).

Experiment [1] in a line: IUF_NPC1b_proliferation_BrdU_72hr: Leibniz Research Institute for Environmental Medicine (IUF) 72-hour Neural Progenitor Cell Bromodeoxyuridine (BrdU) Proliferation Assay (NPC1b) (AID 2284207). Put shortly:
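Neural progenitor spheres of human fetal origin are treated for three days; BrdU added for the last 16 h is quantified by luminescence ELISA, with DMSO as baseline and EGF/FGF omission as positive control.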

A short description of experiment [2]: IUF_NPC1a_proliferation_area_72hr: Leibniz Research Institute for Environmental Medicine (IUF) 72-hour Neural Progenitor Cell Proliferation Area Assay (NPC1a) (AID 2284208). Put shortly: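 Spheres of 0.3 mm are plated singly in growth-factor medium and exposed from day 0. After three days at 37C and 5% CO2, sphere area is measured by phase contrast imaging, with activity referenced to DMSO.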

Experiment [3] can be described thus: IUF_NPC1_viability_72hr: Viability Assessment at 72 hours in the Leibniz Research Institute for Environmental Medicine (IUF) Neural Progenitor Cell Proliferation Assay (NPC1) (AID 2284209). Put shortly: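 Spheres of primary human neural progenitors were plated singly in proliferation medium and treated for 72 h. Mitochondrial reduction of resazurin was then measured by fluorescence and analysed against DMSO controls.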

Experiment [4] is described as follows: CCTE_Mundy_HCI_Cortical_Synap_Neur_Matur_NeuriteSpotCountPerNeuriteLength: CCTE's Synaptogenesis and Neurite Maturation Assay in rat cortical cells for Neurite Spot Count per Neurite Length, Mundy Lab (AID 2284210). Put shortly:
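Neurite-associated synapse density (synaptophysin puncta per unit neurite length) is measured by fluorescence high-content imaging in rat cortical cultures treated from DIV 7 and fixed at DIV 12, with DMSO as negative control.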

The nature of experiment [5]: CCTE_Mundy_HCI_Cortical_Synap_Neur_Matur_BPCount: CCTE's Synaptogenesis and Neurite Maturation Assay in rat cortical cells for Branch Point Count, Mundy Lab (AID 2284211). Put shortly: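 HCI read-out of branch points from MAP2/synaptophysin/Hoechst immunofluorescence; rat cortical cultures, AraC DIV 5, dosing DIV 7, fixed DIV 12; fit in positive direction vs DMSO baseline.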

Experiment [6] can be described thus: CCTE_Mundy_HCI_Cortical_NOG_NeuriteCount: CCTE's Neurite Outgrowth Assay in rat cortical cells for Neurite Count, Mundy Lab (AID 2284212).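 Note: cells fixed about two days after chemical exposure began.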 Put shortly: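 Rat cortical primary cells; compound added 2 h post-plating, 1/10 dilution of working solution. Anti-betaIII-tubulin/AF488 ICC; ArrayScan neurite count vs DMSO.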
The nature of experiment [7]: CCTE_Mundy_HCI_Cortical_Synap_Neur_Matur_NeuriteLength: CCTE's Synaptogenesis and Neurite Maturation Assay in rat cortical cells for Neurite Length, Mundy Lab (AID 2284214). Put shortly:
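Cultures of rat primary cortical cells received chemical at DIV 7 and were fixed at DIV 12, after glial arrest with AraC at DIV 5. Neurite length was measured by automated imaging of MAP2 immunofluorescence.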

A short description of experiment [8]: CCTE_Mundy_HCI_Cortical_Synap_Neur_Matur_NeuriteSpotCountPerNeuron: CCTE's Synaptogenesis and Neurite Maturation Assay in rat cortical cells for Neurite Spot Count per Neuron Count, Mundy Lab (AID 2284215). Put shortly: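 Rat cortical primary cultures; AraC DIV 5 to arrest glia; dosing + media change DIV 7; fixed DIV 12. Anti-MAP2/anti-synaptophysin, Hoechst nuclei; HCI puncta count per neuron, positive fitting direction vs DMSO.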

Experiment [9] is described as follows: CCTE_Mundy_HCI_Cortical_Synap_Neur_Matur_SynapseCount: CCTE's Synaptogenesis and Neurite Maturation Assay in rat cortical cells for Synapse Count, Mundy Lab (AID 2284218). Put shortly: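 Cells were plated, allowed 2 hr to attach, treated with AraC at DIV 5, then exposed to chemicals from DIV 7 until DIV 12. After fixation and MAP2/synaptophysin immunolabelling, synapses per neuron were quantified by automated imaging against DMSO.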

Experiment [10] in a line: CCTE_Mundy_HCI_hN2_NOG_NeuriteCount: CCTE's Neurite Outgrowth Assay in human hN2 cells for Neurite Count, Mundy Lab (AID 2284219; active = hit-call score of the fitted dose curve at least 0.9, where 1 is the maximum). Put shortly: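 In this morphology assay, hNP1-derived neurons received test chemical 2 h post-plating and were fixed two days later in warm paraformaldehyde/sucrose containing Hoechst 33342. Neurites, labelled by rabbit anti-βIII-tubulin (1:800) and Alexa Fluor-488 (1:500), were counted automatically.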

Experiment [11] is described as follows: CCTE_Mundy_HCI_hN2_NOG_NeuriteLength: CCTE's Neurite Outgrowth Assay in human hN2 cells for Neurite Length, Mundy Lab (AID 2284220; active = hit-call score of the fitted dose curve at least 0.9, where 1 is the maximum). Put shortly:
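Using βIII-tubulin immunofluorescence and Hoechst nuclear counterstain, this component quantifies neurite length in hNP1-derived neurons.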

A short description of experiment [12]: CCTE_Mundy_HCI_Cortical_Synap_Neur_Matur_CellBodySpotCount: CCTE's Synaptogenesis and Neurite Maturation Assay in rat cortical cells for Cell Body Spot Count, Mundy Lab (AID 2284223). Put shortly:
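Rat cortical neurons; AraC @ DIV 5; dose + media change DIV 7; fix DIV 12; anti-MAP2/anti-synaptophysin IF, Hoechst; HCI count of soma synaptophysin puncta/neuron; DMSO = negative control.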

Experiment [13] is described as follows: CCTE_Mundy_HCI_hNP1_Pro_ResponderAvgInten: CCTE's Proliferation Assay in human neuroprogenitor cells, Mundy Lab (AID 2284224; active = hit-call score of the fitted dose curve at least 0.9, where 1 is the maximum;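 note: human neural progenitor cells hNP1 derived from WA09 embryonic stem cells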). Put shortly: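 Human neuroprogenitors (hNP1, WA09 lineage) receive test chemical after 40 to 44 hours of attachment. A four-hour BrdU pulse begins twenty hours later, followed by fixation and high content imaging; signal is referenced to DMSO controls.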

A short description of experiment [14]: BSK_BT_PBMCCytotoxicity: PBMC Cytotoxicity Assessment in the BioMAP Diversity Plus: BT Assay (AID 2284225).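 Note: PBMC viability measured by Alamar Blue dye reduction fluorescence.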 The following applies: primary human B cells with PBMC. Put shortly: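 Viability by Alamar Blue reduction (6 h, ex/em 546/580 nm) after 90 h culture of SEB/TSST-1-activated PBMC (20 ng/mL each) given compound 1 h before activation. DMSO served as baseline for curve fitting.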

Read-out in experiment [15]: Secreted IgG (sIgG), gene 3500
The experiment can be described thus: BSK_BT_sIgG: BioMAP Diversity Plus: BT Assay for Secreted IgG (sIgG) Biomarker Activity (AID 2284226). The following applies: primary human B cells with PBMC. Put shortly: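 Cells (B cells with peripheral blood mononuclear cells) are dosed, cultured 24 h, then supernatant IgG is measured by ELISA. DMSO serves as negative control; curves are fitted for signal increase.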

Experiment [16] is described as follows: BSK_BT_Bcell_Proliferation: Viability Assessment in the BioMAP Diversity Plus: BT Assay for B cell Proliferation (AID 2284227). The following applies: primary human B cells with PBMC. Put shortly:
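Human B cells co-cultured with PBMC were dosed with test chemicals and relative cell number was quantified by SRB staining at 72 h. Cells were fixed in 10% TCA, stained with 0.1% SRB and read at 560 nm. Activity was fitted in the positive direction against DMSO.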

Read-out in experiment [17]: Interleukin 6 (IL6), IL6 (gene 3569)
The experiment can be described thus: BSK_BT_xIL6: BioMAP Diversity Plus: BT Assay for Interleukin 6 (IL6) Biomarker Activity (AID 2284228). The following applies: primary human B cells with PBMC. Put shortly:
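B cells and peripheral blood mononuclear cells (human primary co-culture) were dosed with chemical, and after 24 h IL-6 released into the medium was measured by Luminex xMAP. Responses were analysed as gain of signal over DMSO control.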

Read-out in experiment [18]: Interleukin 17A (IL17A), IL17A (gene 3605)
The experiment can be described thus: BSK_BT_xIL17A: BioMAP Diversity Plus: BT Assay for Interleukin 17A (IL17A) Biomarker Activity (AID 2284229). The following applies: primary human B cells with PBMC. Put shortly:
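Secreted IL-17A was the measured endpoint, read by Luminex xMAP multiplex in supernatants of a human B cell/PBMC co-culture harvested 24 h after chemical dosing. Signal increase relative to DMSO defined activity.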

The nature of experiment [19]: CCTE_Mundy_HCI_hN2_NOG_NeuronCount: CCTE's Neurite Outgrowth Assay in human hN2 cells for Neuron Count, Mundy Lab (AID 2284221; active = hit-call score of the fitted dose curve at least 0.9, where 1 is the maximum). Put shortly: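 Read-out is the number of betaIII-tubulin-positive neurons imaged by automated high-content analysis, with DMSO as negative control.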

Records with an inconclusive call do not appear. The source made the active and inactive calls. Rule for the calls, unless noted: active = hit-call score of the fitted dose curve at least 0.9, where 1 is the maximum; inactive = score below 0.9.

Usually AC50 stands for the concentration giving half of the maximal activity seen. For the compound `CCOC(=O)CC(SP(=O)(OC)OC)C(=O)OCC` (stereo not drawn), the call in experiment [1], in [2], in experiment [4], in [5], in [6] and in experiment [7] was inactive. The outcome in experiment [8], in [9], in experiment [10], in experiment [11] and in experiment [12] was inactive. The AC50 in experiment [3] was 1.06 µM (active).

Take `CN(C)[C@@H]1C(=O)C(C(N)=O)=C(O)[C@@]2(O)C(=O)C3=C(O)c4c(O)cccc4[C@@](C)(O)[C@H]3[C@H](O)[C@@H]12`: the AC50 was 12.1 µM (active) in [1]; 50 µM (active) in [4]; 70.5 µM (active) in [5]; 60.9 µM (active) in experiment [7]; 50 µM (active) in experiment [8]; 50 µM (active) in experiment [9]. The AC50 in experiment [12] is 50 µM (active); in [13], 90.6 µM (active). Moreover, the compound was called inactive in experiment [2], in [3], in [6], in [14], in experiment [15] and in experiment [16]. The outcome in [17] and in [18] was inactive.

Take `CN1COCN(Cc2cnc(Cl)s2)C1=N[N+](=O)[O-]`: the result in [1], in experiment [2], in [3], in experiment [4], in [5] and in experiment [6] was inactive. The call in experiment [7], in experiment [8], in experiment [9], in experiment [12] and in experiment [13] was inactive.

With `C[N+]1(C)CCCCC1`, the result in experiment [1], in [2], in [3], in [4], in experiment [5] and in experiment [6] was inactive. For the same compound, the outcome in [7], in experiment [8], in experiment [9] and in [12] was inactive.

In the case of `CCCSP(=O)(OCC)Oc1ccc(Br)cc1Cl` (stereo not drawn), the outcome in experiment [4], in experiment [5], in [6], in experiment [7], in experiment [8] and in experiment [9] was inactive. For the same compound, the outcome in [19] and in experiment [12] was inactive.

With `CCOP(=O)(SC(C)CC)N1CCSC1=O` (stereo not drawn), the compound was called inactive in experiment [4], in experiment [5], in experiment [6], in [7], in [8] and in experiment [9]. The outcome in [10], in [11], in experiment [19] and in experiment [12] was inactive.

`CC(=NC#N)N(C)Cc1ccc(Cl)nc1`: the AC50 in [1] is 0.385 µM (active). In addition, the outcome in [2], in [3], in [4], in [5], in experiment [6] and in [7] was inactive. Also, the compound was classed as inactive in [8], in experiment [9], in [12] and in [13].
